The source of these data is PubChem BioAssay (EPA / NIEHS).

Assay [1] is described as follows: TOX21_p53_BLA_p2_viability: Viability Assessment in the Tox21 HCT-116 p53 Agonism Beta-lactamase Assay, Phase 2 (AID 2283591).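 Also: actives lower the ATP signal meaning cytotoxicity.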 In outline: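 HCT116 p53-bla cells, 4000/well, dosed after 5 h plating (217-fold dilution of DMSO stocks) and incubated 16 h at 37C. Viability taken as cellular ATP by CellTiter-Glo luminescence after 30 min RT; signal loss marks cytotoxicity.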

Assay [2] in a line: TOX21_p53_BLA_p3_viability: Viability Assessment in the Tox21 HCT-116 p53 Agonism Beta-lactamase Assay, Phase 3 (AID 2283593).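 Also: cells exposed to compound for 16 h before reading.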 In outline:
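HCT116 cells, 4000/well, dosed 5 h after plating by pin transfer (217-fold dilution from DMSO stock) and incubated 16 h at 37C, 5% CO2. Viability read as ATP luminescence with CellTiter-Glo after 30 min at room temperature.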

Assay [3] has as its target Cellular tumor antigen p53 (Homo sapiens) (UniProt P04637). The experiment in a line: TOX21_p53_BLA_p3_ratio: Tox21 HCT-116 p53 Agonism Beta-lactamase Assay, Ratio, Phase 3 (AID 2283596). In outline:
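Cells were seeded at 4000/well, rested 5 h at 37C, then dosed with DMSO compound solutions (217-fold dilution) for 16 h. CCF4-AM substrate was loaded for 2 h at room temperature, and the 460/530 nm emission ratio was fitted for gain of signal versus DMSO.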

Assay [4] can be described thus: TOX21_p53_BLA_p4_viability: Viability Assessment in the Tox21 HCT-116 p53 Agonism Beta-lactamase Assay, Phase 4 (AID 2283597).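 Also: hits lower the luminescence signal meaning cytotoxicity.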 The procedure, abridged: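 4000 HCT116 cells per well; 5 h attachment; compounds from DMSO, 217-fold dilution; 16 h at 37C. Then CCF4-AM, 2 h RT, followed by CellTiter-Glo, 30 min RT, luminescence. Decrease = cytotoxicity.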
A short description of assay [5]: TOX21_p53_BLA_p5_viability: Viability Assessment in the Tox21 HCT-116 p53 Agonism Beta-lactamase Assay, Phase 5 (AID 2283600). In outline: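 Decreased CellTiter-Glo luminescence denotes lost viability. Exposure: 16 h at 37C, 5% CO2, with compounds from DMSO stocks diluted 217-fold in wells of 4000 cells.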
For assay [6], the target named is PGR (gene 5241) (UniProt P06401). Description: TOX21_PR_BLA_Followup_Antagonist_ratio: Tox21 HEK293 Progesterone Receptor (PR) Antagonism Beta-lactamase Follow-Up Assay, Ratio (AID 2283934).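 Also: PR-UAS-bla HEK293T cells stimulated with 1 nM R5020 agonist for 16 hr.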 In outline: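 Measured in PR-UAS-bla HEK293T cells co-treated with compound and 1 nM promegestone for 16 hr; beta-lactamase ratio read after 2 h FRET substrate loading, with parallel CellTiter-Glo cytotoxicity.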
Chain of PGR (gene 5241) (P06401 whole entry, looked up): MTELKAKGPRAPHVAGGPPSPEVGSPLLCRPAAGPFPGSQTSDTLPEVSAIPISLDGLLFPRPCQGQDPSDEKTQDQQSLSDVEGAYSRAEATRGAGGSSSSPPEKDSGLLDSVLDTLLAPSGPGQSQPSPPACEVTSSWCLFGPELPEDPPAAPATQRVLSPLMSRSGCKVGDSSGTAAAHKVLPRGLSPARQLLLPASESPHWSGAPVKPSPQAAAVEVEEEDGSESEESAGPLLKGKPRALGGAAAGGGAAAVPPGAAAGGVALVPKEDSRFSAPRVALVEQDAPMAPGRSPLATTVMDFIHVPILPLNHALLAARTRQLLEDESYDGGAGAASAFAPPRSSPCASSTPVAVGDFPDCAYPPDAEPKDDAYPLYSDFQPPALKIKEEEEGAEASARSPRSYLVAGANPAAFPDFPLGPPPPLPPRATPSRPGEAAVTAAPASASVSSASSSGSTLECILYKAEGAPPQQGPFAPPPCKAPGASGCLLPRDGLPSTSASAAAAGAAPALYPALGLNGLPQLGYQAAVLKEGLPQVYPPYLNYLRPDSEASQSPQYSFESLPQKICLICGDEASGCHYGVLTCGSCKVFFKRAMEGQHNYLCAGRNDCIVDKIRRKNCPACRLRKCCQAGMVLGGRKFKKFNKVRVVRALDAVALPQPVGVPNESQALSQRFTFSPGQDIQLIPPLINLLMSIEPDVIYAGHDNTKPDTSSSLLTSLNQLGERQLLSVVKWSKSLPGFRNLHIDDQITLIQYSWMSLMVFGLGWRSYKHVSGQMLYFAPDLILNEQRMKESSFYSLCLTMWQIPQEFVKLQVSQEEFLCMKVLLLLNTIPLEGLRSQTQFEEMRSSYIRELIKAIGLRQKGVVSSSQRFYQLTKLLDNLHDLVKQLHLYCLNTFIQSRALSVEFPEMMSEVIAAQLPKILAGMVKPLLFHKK

Assay [7] in a line: TOX21_PR_BLA_Followup_Agonist_viability: Viability Assessment in the Tox21 HEK293 Progesterone Receptor (PR) Agonism Beta-lactamase Follow-Up Assay (AID 2283935).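 Also: signal loss means lower viability so actives are cytotoxic.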 In outline: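 Viability is read as CellTiter-Glo luminescence, where loss of signal indicates cytotoxicity. The cells are PR-UAS-bla HEK293T given compounds for 16 hr at 37C and 5% CO2, in the same wells used for the bla readout.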

Assay [8] is described as follows: TOX21_PR_BLA_Followup_Antagonist_viability: Viability Assessment in the Tox21 HEK293 Progesterone Receptor (PR) Antagonism Beta-lactamase Follow-Up Assay (AID 2283936).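 Also: cells exposed to compound with R5020 agonist for 16 h; hits lower the luminescence signal meaning cytotoxicity.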 In outline:
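PR-UAS-bla HEK293T cells in medium with 2% charcoal-stripped FBS were treated with compounds plus R5020 for 16 hr at 37C. After the beta-lactamase read, CellTiter-Glo was added to the same wells and luminescence read after 30 min at room temperature.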

The target of assay [9] is PGR (gene 5241) (UniProt P06401). Description: TOX21_PR_LUC_Followup_Antagonist: Tox21 HEK293 Progesterone Receptor (PR) Antagonism Luciferase Follow-Up Assay (AID 2283938).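 Also: curve fitted upward as signal gain over DMSO baseline despite antagonist label.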 The procedure, abridged: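 HEK293-PR-A-luc cells, 3,000/well, preincubated 5 h at 37C before compound addition in DMSO; 16 h compound exposure at 37C. ONE-Glo luciferase luminescence read after 30 min at room temperature, fitted relative to DMSO baseline.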

Assay [10] deals with Cellular tumor antigen p53 (Homo sapiens) (UniProt P04637). The experiment in a line: TOX21_p53_BLA_p4_ratio: Tox21 HCT-116 p53 Agonism Beta-lactamase Assay, Ratio, Phase 4 (AID 2283601). The procedure, abridged:
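HCT-116 p53 beta-lactamase reporter cells (4000/well) preincubated 5 h, then compound (217-fold dilution of DMSO stock) for 16 h at 37C. CCF4-AM substrate added 2 h at room temperature; 460/530 nm emission ratio fitted upward versus DMSO.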

Assay [11] deals with Thyroid hormone receptor alpha (Rattus norvegicus) + Thyroid hormone receptor beta (Rattus norvegicus) (UniProt P18113+P63059). The experiment in a line: TOX21_TR_LUC_GH3_Antagonist_Followup: Tox21 GH3 Thyroid Hormone Receptor Antagonism Luciferase Follow-Up Assay (AID 2283942). In outline:
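Luminescence read-out (ONE-Glo, 30 min at room temperature) in GH3 reporter cells challenged with 1.0 nM T3 final. Compounds ran at 92 uM to 5nM over 15 concentrations for 24 h; DMSO served as negative control and baseline.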

In a further assay the target is THRA (gene 7067) (UniProt P10827). Description: TOX21_TRA_COA_Antagonist_Followup_ratio: Tox21 Thyroid Hormone Receptor alpha Antagonism through Coactivator Recruitment Follow-Up Assay, Ratio (AID 2283953). The procedure, abridged: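 We measured antagonism of T3-type coactivator recruitment using a TR-FRET ratio (emission 520 and 495 nm) between a Tb-labelled anti-GST antibody on TRα LBD (2.5 nM) and SRC-2 peptide (200 nM). Activity was scaled between DMSO and T3 wells.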
Chain of THRA (gene 7067) (P10827 whole entry, looked up, the tested form may be a part): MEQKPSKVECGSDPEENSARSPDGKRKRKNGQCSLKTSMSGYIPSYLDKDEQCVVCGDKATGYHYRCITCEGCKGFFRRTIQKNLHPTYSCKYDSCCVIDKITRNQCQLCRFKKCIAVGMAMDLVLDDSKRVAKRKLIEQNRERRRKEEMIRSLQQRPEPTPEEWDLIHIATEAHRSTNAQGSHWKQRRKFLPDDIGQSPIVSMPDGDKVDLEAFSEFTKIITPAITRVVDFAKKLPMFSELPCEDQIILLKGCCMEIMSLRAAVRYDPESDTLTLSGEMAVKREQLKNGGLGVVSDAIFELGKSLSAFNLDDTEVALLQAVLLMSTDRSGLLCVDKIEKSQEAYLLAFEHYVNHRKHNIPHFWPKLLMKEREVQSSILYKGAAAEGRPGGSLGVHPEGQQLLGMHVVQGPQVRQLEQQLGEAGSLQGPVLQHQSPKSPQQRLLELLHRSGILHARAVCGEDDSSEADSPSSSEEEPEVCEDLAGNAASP

The target of assay [12] is THRB (gene 7068) (UniProt P10828). The experiment in a line: TOX21_TRB_BLA_Antagonist_Followup_ratio: Tox21 Thyroid Hormone Receptor beta Antagonism Beta-lactamase (BLA) Follow-Up Assay, Ratio (AID 2283958). The procedure, abridged: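 Using charcoal-stripped 2% FBS medium, human TRβ-LBD/GAL4 reporter HEK293T cells received test compounds for 18 h. The endpoint is the cleaved-to-uncleaved substrate ratio (460/530 nm).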
Chain of THRB (gene 7068) (P10828 whole entry, looked up, the tested form may be a part): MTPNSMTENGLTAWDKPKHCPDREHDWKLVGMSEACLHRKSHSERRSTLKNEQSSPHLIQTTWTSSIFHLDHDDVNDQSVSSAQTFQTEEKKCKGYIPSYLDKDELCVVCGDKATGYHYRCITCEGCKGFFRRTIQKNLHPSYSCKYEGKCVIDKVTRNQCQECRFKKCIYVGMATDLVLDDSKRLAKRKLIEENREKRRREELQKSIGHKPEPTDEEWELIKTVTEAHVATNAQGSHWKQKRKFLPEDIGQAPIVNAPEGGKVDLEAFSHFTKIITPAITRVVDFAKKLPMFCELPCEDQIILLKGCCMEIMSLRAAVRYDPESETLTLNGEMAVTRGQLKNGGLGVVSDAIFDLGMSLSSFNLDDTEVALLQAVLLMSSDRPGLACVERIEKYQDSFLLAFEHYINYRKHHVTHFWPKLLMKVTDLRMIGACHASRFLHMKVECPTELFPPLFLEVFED

The nature of assay [13]: TOX21_TRB_BLA_Antagonist_Followup_viability: Viability Assessment in the Tox21 Thyroid Hormone Receptor beta Antagonism Beta-lactamase (BLA) Follow-Up Assay (AID 2283961). In outline:
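HEK293T cells with GAL4-human TRβ LBD and UAS-bla reporter, 3,000 cells/well in 2% charcoal-stripped FBS medium; 11-point concentrations in triplicate, 18 h at 37C. Viability from ATP by CellTiter-Glo luminescence, 30 min RT, same plates.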

In assay [14] the target is THRB (gene 7068) (UniProt P10828). The experiment in a line: TOX21_TRB_COA_Antagonist_Followup_ratio: Tox21 Thyroid Hormone Receptor beta Antagonism through Coactivator Recruitment Follow-Up Assay, Ratio (AID 2283967). The procedure, abridged: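 GST-TRb LBD 5.0 nM + 0.10% BSA, compound added; fluorescein-SRC-2 peptide 200 nM, Tb-anti-GST Ab 2 nM. TR-FRET, ex 340 / em 520:495 ratio. Norm: DMSO 0%, T3 100%.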

Assay [15] in a line: TOX21_TR_RXR_BLA_Antagonist_Followup_viability: Viability Assessment in the Tox21 Thyroid Hormone Receptor beta Retinoid X Receptor alpha (RXRa) Antagonism Beta-lactamase (BLA) Follow-Up Assay (AID 2283979). The procedure, abridged: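 RXRa-bla HEK293T cells (2,500/well, phenol red-free DMEM, 2% charcoal-stripped FBS) were attached 5 h, then exposed to compounds at 11 concentrations in triplicate for 16 h at 37C. Viability measured by CellTiter-Glo ATP luminescence, bidirectional fitting versus DMSO.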

Assay [16] addresses Cellular tumor antigen p53 (Homo sapiens) (UniProt P04637). Description: TOX21_p53_BLA_p5_ratio: Tox21 HCT-116 p53 Agonism Beta-lactamase Assay, Ratio, Phase 5 (AID 2283599). The procedure, abridged: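 HCT-116 p53-bla cells (4000/well) plated 5 h, dosed with compound (217-fold DMSO dilution) for 16 h at 37 C; CCF4-AM substrate 2 h at room temperature. Activity is the 460/530 nm emission ratio (405 nm excitation), fitted in gain-of-signal direction versus DMSO.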

A short description of assay [17]: TOX21_PR_LUC_Followup_Antagonist_viability: Viability Assessment in the Tox21 HEK293 Progesterone Receptor (PR) Antagonism Luciferase Follow-Up Assay (AID 2283940). The procedure, abridged:
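Loss of CellTiter-Glo ATP signal indicates cytotoxicity in HEK293-PR-A-luc cells grown in 10% charcoal-stripped FBS medium, seeded 3,000 per well and incubated 16 h with compound at 37C.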

Assay [18] in a line: TOX21_PR_LUC_Followup_Agonist_viability: Viability Assessment in the Tox21 HEK293 Progesterone Receptor (PR) Agonism Luciferase Follow-Up Assay (AID 2283941).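 Also: loss of signal means cytotoxicity so actives lower viability.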 The procedure, abridged: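 Seeding: HEK293-PR-A-luc, 3,000 cells/well, 5 h at 37C. Treatment: compound in DMSO, 16 h, 37C. Read: CellTiter-Glo ATP luminescence, signal loss taken as lower viability.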

SMILES strings stand for the structures. Records with an inconclusive call do not appear. Active and inactive are the calls of the source. The calls were made as follows: active = hit-call score of the fitted dose curve at least 0.9, where 1 is the maximum; inconclusive = response in the unintended direction; inactive = score below 0.9.

Chain of Cellular tumor antigen p53 (Homo sapiens) (P04637 whole entry, looked up): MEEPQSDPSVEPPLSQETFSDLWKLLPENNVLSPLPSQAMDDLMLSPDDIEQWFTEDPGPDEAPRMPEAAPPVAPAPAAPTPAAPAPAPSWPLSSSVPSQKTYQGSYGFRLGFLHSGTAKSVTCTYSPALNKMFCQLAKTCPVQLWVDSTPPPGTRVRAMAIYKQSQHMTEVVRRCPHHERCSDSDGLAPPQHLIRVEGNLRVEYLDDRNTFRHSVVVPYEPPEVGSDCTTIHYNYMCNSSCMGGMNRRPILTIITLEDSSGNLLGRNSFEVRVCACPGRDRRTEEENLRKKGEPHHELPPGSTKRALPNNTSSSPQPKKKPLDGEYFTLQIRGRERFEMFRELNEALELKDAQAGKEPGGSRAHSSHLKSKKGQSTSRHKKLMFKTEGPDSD

As for `CC(=O)OCC(=O)[C@@]1(OC(C)=O)[C@@H](C)C[C@H]2[C@@H]3C[C@H](F)C4=CC(=O)C=C[C@]4(C)[C@@]3(F)[C@@H](O)C[C@@]21C`, the compound was called inactive (in [1]; in assay [2]; in assay [3]; in assay [4]; in [5]; with PGR (gene 5241) [6]). For the same compound, the compound was called inactive (in assay [7]; in assay [8]; with PGR (gene 5241) [9]).
For the compound `CC(C(=O)O)c1ccc(N2Cc3ccccc3C2=O)cc1` (stereo not drawn), the call in assay [1], in assay [2], in assay [3], in [4], in [5] and in assay [10] was inactive. In addition, the result (in [11]; with THRA (gene 7067); with THRB (gene 7068) [12]; in assay [13]; in the assay with THRB (gene 7068) [14]; in assay [15]) was inactive.
Regarding `Cc1cccc(C)c1NC(=O)CN1CCN(CCCC(c2ccc(F)cc2)c2ccc(F)cc2)CC1`, the call in assay [1], in assay [2], in [3], in assay [4] and in [10] was inactive.
Take `CCCCOc1cc(C(=O)NCCN(CC)CC)c2ccccc2n1`: the compound was classed as inactive in assay [1], in assay [2], in assay [3], in [4] and in [10].
For the compound `CC(=O)c1ccc2c(c1)N(CCCN1CCN(CCO)CC1)c1ccccc1S2`, the compound was classed as inactive in [1], in [2], in [3] and in assay [5]. For the same compound, the concentration at half-maximal activity (AC50) (usually the concentration at which the activity in the assay is half-maximal) in assay [4] was 31.6 µM (active).
Take `Cc1cccc(Oc2ccccc2)c1`: the result in assay [1], in [2], in [3], in assay [4] and in assay [10] was inactive.
For `CCC(=O)OCC(=O)[C@@]1(OC(=O)CC)[C@H](C)C[C@H]2[C@@H]3CCC4=CC(=O)C=C[C@]4(C)[C@@]3(F)[C@@H](O)C[C@@]21C`, the result in assay [1], in assay [2], in assay [3], in [4] and in [5] was inactive.
In the case of `CCOC(=O)[C@H](CCc1ccccc1)N[C@@H](C)C(=O)N1Cc2ccccc2C[C@H]1C(=O)O`, the compound was classed as inactive in assay [1], in [2], in assay [3], in assay [4] and in assay [5].
On to `CC(=O)OC(C)=O`, for which the outcome in [1], in [2], in assay [3], in assay [16] and in assay [5] was inactive.
Turning to `CCOC(=O)c1cccnc1`, the compound was classed as inactive in [1], in assay [2], in [3], in assay [4], in [16] and in assay [10].
Consider `C[C@@H]1C[C@H]2[C@@H]3CCC4=CC(=O)C=C[C@]4(C)[C@@]3(F)[C@@H](O)C[C@]2(C)[C@H]1C(=O)CO`, for which the compound was classed as inactive in assay [1], in [2], in assay [3] and in assay [16].
Turning to `CCOC(=O)Cc1ccc(-c2ccccc2)cc1`, the result in assay [1], in assay [2], in assay [3], in [4] and in [5] was inactive.
Turning to `CC1(C)S[C@@H]2[C@H](N3C(=O)C(c4ccccc4)NC3(C)C)C(=O)N2[C@H]1C(=O)O` (stereo partly drawn), the compound was called inactive in [1], in assay [2], in assay [3], in [4] and in assay [5].
In the case of `Nc1ccc(NC(=O)c2ccc(N)cc2)cc1`, the result in [1], in assay [2], in [3], in assay [4], in [5] and in assay [10] was inactive.
For the compound `COCCOC(=O)C1=C(C)NC(C)=C(C(=O)OC(C)C)C1c1cccc([N+](=O)[O-])c1` (stereo not drawn), the compound was called inactive in assay [1], in [2], in [3], in assay [4], in assay [16] and in [7]. In addition, the call in [8], in assay [17] and in [18] was inactive. Further, the AC50 with PGR (gene 5241) [6] was 23 µM (active); in the assay with PGR (gene 5241) [9] it was 26.4 µM (active).
